Several values for one entry are separate records, joined by “and”; a condition that tells them apart may be missing. Equal values may be shown once. Records with an inconclusive call do not appear. A number with no mark means an inactive call. Activity calls are given as the source filed them. Calls come from the whole dose curve; as a rule, active = well fitted inhibition curve with a large enough effect; inconclusive = small, poorly fitted or top-dose-only effect; inactive = flat fitted curve, though single readings scatter.
What follows are molecules tested on CRL-7250 (assay: Cytotoxic Profiling of Annotated Libraries Using Quantitative High-Throughput Screening (AID 1296008; note: nearly all actives have a fitted effect of over 60% in size)). Settings: Five cell lines viability, CellTiter-Glo ATP luminescence, 48-72 h; max response: hits give low values.
In short: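 Compounds were pin-transferred onto cells and incubated 48 or 72 hr at 37 degree Celsius, 95% humidity. CellTiter-Glo was added, plates sat 10 min at room temperature, then ATP-coupled luminescence was imaged as the viability read-out.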
% is set by controls: 0 for no effect and ±100 for the full control effect; potency is the fitted concentration of half-maximal effect.

| SMILES | max response | outcome | Potency |
| --- | --- | --- | --- |
| CC(N)C12CC3CC(CC(C3)C1)C2 (centres undefined) | 1.82% and 3.28% |  |  |
| COc1cccc(N(C)C(=S)Oc2ccc3c(c2)CCCC3)n1 |  | inactive |  |
| NC(=O)c1cccc(N)c1 | -10% |  |  |
| O=c1oc2c(O)c(O)cc3c(=O)oc4c(O)c(O)cc1c4c23 | -1.07% |  |  |
| Nc1nc(=S)c2[nH]cnc2[nH]1 |  |  | 18.8 µM (active) |
| N[C@@H](C(=O)N[C@@H]1C(=O)N2C(C(=O)O)=C(Cl)CS[C@H]12)c1ccccc1 | 3.96% and -9.13% |  |  |
| CC(C)C[C@H](NC(=O)[C@H](CCc1ccccc1)NC(=O)CN1CCOCC1)C(=O)N[C@@H](Cc1ccccc1)C(=O)N[C@@H](CC(C)C)C(=O)[C@@]1(C)CO1 |  |  | 211 nM (active) and 209 nM (active) |
| NC(=O)c1ccc2[nH]ccc2c1 | -5.07% |  |  |
| COC(c1ccccc1)(c1ccccc1)[C@H](Oc1nc(C)cc(C)n1)C(=O)O |  | inactive |  |
| COc1nc(N)nc2c1ncn2[C@@H]1O[C@H](CO)[C@@H](O)[C@@H]1O | -2.22% and 4.78% |  |  |
| COC(=O)Nc1nc2ccc(Sc3ccccc3)cc2[nH]1 |  |  | 2.37 µM (active) |
| CCN(CC)CCn1c(=O)c(Cc2ccc(OC)cc2)nc2ccccc21 | -4.28% |  |  |
| COc1cc(NS(=O)(=O)c2ccc(N)cc2)nc(OC)n1 | -1.11% and -2.3% |  |  |
| O=C(NCC1CN(c2ccc(N3CCOCC3=O)cc2)C(=O)O1)c1ccc(Cl)s1 (centres undefined) |  | inactive |  |
